According to PubChem BioAssay (NCATS):
Values joined by “and” are separate entries in the source; they are usually repeats but may differ in a detail not shown here. Identical values can stand only once. Results filed as inconclusive are left out. Active and inactive are the calls of the source. Calls follow the shape of the dose curve; as a rule, active = well fitted curve in the direction sought with a large enough effect; inconclusive = small, poorly fitted or top-dose-only effect, or another doubt; inactive = no such curve, though single readings can be large; an effect the other way counts as inactive or inconclusive.

Tests used:
[1] = test system: MCC-13; assay: qHTS assay to identify novel small-molecules to repurpose for Merkel cell carcinoma treatment (AID 1296009); settings: MCC and control cell lines, CellTiter-Glo viability, 72 h; series mostly up to 46 µM; also: nearly all actives have a fitted effect of over 60% in size
Summary of the method: (§1)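 After compound transfer in DMSO, plates were kept 72 hr at 37 degree celsius. Luminescent ATP signal from CellTiter-Glo served as viability measure, normalized against DMSO and no-cell controls.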

[2] = test system: MCC-26; assay: as above; settings: MCC and control cell lines, CellTiter-Glo viability, 72 h; series mostly up to 46 µM
Summary of the method: as §1

[3] = test system: MKL-1; assay: as above; settings: MCC and control cell lines, CellTiter-Glo viability, 72 h; series mostly up to 46 µM
Summary of the method: as §1

[4] = test system: MKL-2; assay: as above; settings: MCC and control cell lines, CellTiter-Glo viability, 72 h; series mostly up to 46 µM
Summary of the method: as §1

[5] = test system: UISO; assay: as above; settings: MCC and control cell lines, CellTiter-Glo viability, 72 h; series mostly up to 46 µM
Summary of the method: as §1

[6] = test system: WaGa; assay: as above; settings: MCC and control cell lines, CellTiter-Glo viability, 72 h; series mostly up to 46 µM
Summary of the method: as §1

[7] = test system: C33A; assay: Primary qHTS to identify gynecologic anti-cancer compounds using libraries of approved drugs and bioactive compounds (AID 1345084); settings: Gynecologic cancer cell panel viability, ATPlite luminescence, 48 h; series mostly up to 57.5 µM; also: nearly all actives have a fitted effect of over 55% in size
Summary of the method: (§2)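 Five-concentration response, 48 h; readout is ATP-driven luciferase luminescence.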

[8] = test system: CAOV3; assay: as above; settings: Gynecologic cancer cell panel viability, ATPlite luminescence, 48 h; series mostly up to 57.5 µM
Summary of the method: as §2

[9] = test system: CASKI; assay: as above; settings: Gynecologic cancer cell panel viability, ATPlite luminescence, 48 h; series mostly up to 57.5 µM
Summary of the method: as §2

[10] = test system: Es-2; assay: as above; settings: Gynecologic cancer cell panel viability, ATPlite luminescence, 48 h; series mostly up to 57.5 µM
Summary of the method: as §2

[11] = test system: HeLa; assay: as above; settings: Gynecologic cancer cell panel viability, ATPlite luminescence, 48 h; series mostly up to 57.5 µM
Summary of the method: as §2

[12] = test system: Hek293T; assay: as above; settings: Gynecologic cancer cell panel viability, ATPlite luminescence, 48 h, control line for the selectivity index; series mostly up to 57.5 µM
Summary of the method: as §2

[13] = test system: JEG-3; assay: as above; settings: Gynecologic cancer cell panel viability, ATPlite luminescence, 48 h; series mostly up to 57.5 µM
Summary of the method: as §2

[14] = test system: OV90; assay: as above; settings: Gynecologic cancer cell panel viability, ATPlite luminescence, 48 h; series mostly up to 57.5 µM
Summary of the method: as §2

[15] = test system: PA-1; assay: as above; settings: Gynecologic cancer cell panel viability, ATPlite luminescence, 48 h; series mostly up to 57.5 µM
Summary of the method: as §2

[16] = test system: SKOV3; assay: as above; settings: Gynecologic cancer cell panel viability, ATPlite luminescence, 48 h; series mostly up to 57.5 µM
Summary of the method: as §2

[17] = test system: Tov-21-G; assay: as above; settings: Gynecologic cancer cell panel viability, ATPlite luminescence, 48 h; series mostly up to 57.5 µM
Summary of the method: as §2

[18] = test system: Tov112D; assay: as above; settings: Gynecologic cancer cell panel viability, ATPlite luminescence, 48 h; series mostly up to 57.5 µM
Summary of the method: as §2

[19] = Drug repurposing screens with cells derived from glioblastoma tumor samples (AID 1345199); settings: GBM patient neurospheres viability, ATP luminescence, 48 h; also: nearly all actives have a fitted effect of over 40% in size
Summary of the method: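 Four patient lines of CD133+ GBM neurospheres were screened at several concentrations; hits were retested in those lines plus three slower-growing GBM lines, using 48-hour treatment and ATP-based viability.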

[20] = at 45.9 µM (top of the series), tumour line B
[21] = at 45.9 µM (top of the series), tumour line D
[22] = at 46 µM (top of the series), tumour line A
[23] = at 46.1 µM (top of the series), tumour line C
% is scaled to controls: 0 for no effect and ±100 for the full control effect.

Nc1nc2ncc(CNc3ccc(C(=O)N[C@@H](CCC(=O)O)C(=O)O)cc3)nc2c(=O)[nH]1
inactive: Potency [1] | Potency [2] | Potency [3] | Potency [4] | Potency [5] | Potency [6] | Potency [7] | Potency [8] | Potency [9] | Potency [10] | Potency [11] | Potency [12] | Potency [13] | Potency [14] | Potency [15] | Potency [16] | Potency [17] | Potency [18] | activity, negative = cell killing [19, 20] -3.4% | activity, negative = cell killing [19, 21] 4.54% | activity, negative = cell killing [19, 22] -10.5% | activity, negative = cell killing [19, 23] -9.36%

OC[C@@H](O)[C@@H](O[C@@H]1O[C@H](CO)[C@H](O)[C@H](O)[C@H]1O)[C@H](O)[C@@H](O)CO
inactive: Potency [1] | Potency [2] | Potency [3] | Potency [4] | Potency [5] | Potency [6] | Potency [7] | Potency [8] | Potency [9] | Potency [10] | Potency [11] | Potency [12] | Potency [13] | Potency [14] | Potency [15] | Potency [16] | Potency [17] | Potency [18] | activity, negative = cell killing [19, 20] -6.48% | activity, negative = cell killing [19, 21] -4.42% | activity, negative = cell killing [19, 22] -40.2% | activity, negative = cell killing [19, 23] -3.02%

C[C@]12C=CC(=O)C=C1[C@@H](F)C[C@@H]1[C@@H]2[C@@H](O)C[C@@]2(C)[C@H]1CC[C@]2(O)C(=O)CO
inactive: Potency [1] | Potency [2] | Potency [3] | Potency [4] | Potency [5] | Potency [6] | Potency [7] | Potency [8] | Potency [9] | Potency [10] | Potency [11] | Potency [12] | Potency [13] | Potency [14] | Potency [15] | Potency [16] | Potency [17] | Potency [18] | activity, negative = cell killing [19, 20] -7.25% and -6.51% | activity, negative = cell killing [19, 21] -13.8% and -3.47% | activity, negative = cell killing [19, 22] -18% | activity, negative = cell killing [19, 23] -19.6% and -9.59%

CCOc1ccc(NC(=O)CC(C)O)cc1 (centres undefined)
inactive: Potency [1] | Potency [2] | Potency [3] | Potency [4] | Potency [5] | Potency [6] | Potency [7] | Potency [8] | Potency [9] | Potency [10] | Potency [11] | Potency [12] | Potency [13] | Potency [14] | Potency [15] | Potency [16] | Potency [17] | Potency [18] | activity, negative = cell killing [19, 20] -5.84% | activity, negative = cell killing [19, 21] -16.9% | activity, negative = cell killing [19, 22] -20.2% | activity, negative = cell killing [19, 23] -0.587%

NC[C@H]1O[C@H](O[C@H]2[C@H](O)[C@@H](O[C@H]3O[C@H](CO)[C@@H](O)[C@H](N)[C@H]3O)[C@H](N)C[C@@H]2N)[C@H](N)[C@@H](O)[C@@H]1O
inactive: Potency [1] | Potency [2] | Potency [3] | Potency [4] | Potency [5] | Potency [6] | Potency [7] | Potency [8] | Potency [9] | Potency [10] | Potency [11] | Potency [12] | Potency [13] | Potency [14] | Potency [15] | Potency [16] | Potency [17] | Potency [18] | activity, negative = cell killing [19, 20] -3.08% and -15.5% | activity, negative = cell killing [19, 21] -22.4% and -15.3% | activity, negative = cell killing [19, 22] -11.7% | activity, negative = cell killing [19, 23] -0.491% and -12.3%

C[C@H]1[C@H](NC(=O)/C(=N/OC(C)(C)C(=O)O)c2csc(N)n2)C(=O)N1S(=O)(=O)O (stereo in doubt)
inactive: Potency [1] | Potency [2] | Potency [3] | Potency [4] | Potency [5] | Potency [6] | Potency [7] | Potency [8] | Potency [9] | Potency [10] | Potency [11] | Potency [12] | Potency [13] | Potency [14] | Potency [15] | Potency [16] | Potency [17] | Potency [18] | activity, negative = cell killing ([19]; at 20 µM (top of the series), tumour line C) -1.55% | activity, negative = cell killing ([19]; at 21.2 µM (top of the series), tumour line B) -2.78% | activity, negative = cell killing ([19]; at 21.2 µM (top of the series), tumour line D) 9.37% | activity, negative = cell killing ([19]; at 21.3 µM (top of the series), tumour line A) -17.3%

OCc1ccccc1O
inactive: Potency [1] | Potency [2] | Potency [3] | Potency [4] | Potency [5] | Potency [6] | Potency [7] | Potency [8] | Potency [9] | Potency [10] | Potency [11] | Potency [12] | Potency [13] | Potency [14] | Potency [15] | Potency [16] | Potency [17] | Potency [18] | activity, negative = cell killing [19, 20] -10.5% | activity, negative = cell killing [19, 21] -12.8% | activity, negative = cell killing [19, 22] -23.4% | activity, negative = cell killing [19, 23] -1.35%

CC(=O)Oc1ccc(C(=C2CCCCC2)c2ccc(OC(C)=O)cc2)cc1
inactive: Potency [1] | Potency [2] | Potency [3] | Potency [4] | Potency [5] | Potency [6] | Potency [7] | Potency [8] | Potency [9] | Potency [10] | Potency [11] | Potency [12] | Potency [13] | Potency [15] | Potency [16] | Potency [17] | Potency [18] | activity, negative = cell killing [19, 20] -19.5% | activity, negative = cell killing [19, 21] -13.6% | activity, negative = cell killing [19, 22] -21.3%

CCN1CCC[C@H]1CNC(=O)c1c(OC)ccc(Br)c1OC
inactive: Potency [1] | Potency [2] | Potency [3] | Potency [4] | Potency [5] | Potency [6] | Potency [7] | Potency [8] | Potency [9] | Potency [10] | Potency [11] | Potency [12] | Potency [13] | Potency [14] | Potency [15] | Potency [17] | Potency [18] | activity, negative = cell killing [19, 20] -5.99% | activity, negative = cell killing [19, 21] -23.8% | activity, negative = cell killing [19, 23] -7.43%

CC(C)COC(=O)c1ccc(N)cc1
inactive: Potency [1] | Potency [2] | Potency [3] | Potency [4] | Potency [5] | Potency [6] | Potency [7] | Potency [8] | Potency [9] | Potency [10] | Potency [11] | Potency [12] | Potency [13] | Potency [14] | Potency [15] | Potency [17] | Potency [18] | activity, negative = cell killing [19, 20] -9.56% | activity, negative = cell killing [19, 21] -18.7% | activity, negative = cell killing [19, 23] -7.77%
